According to PubChem BioAssay (EPA / NIEHS):
The source made the active and inactive calls. How the source made its calls: active means hit-call score of the fitted dose curve at least 0.9, where 1 is the maximum; inactive means score below 0.9.

What was measured:
[1] = target: CCAAT/enhancer-binding protein beta (Homo sapiens) (UniProt P17676); assay: ATG_C_EBP_CIS: Attagene CIS-FACTORIAL HepG2 Assay for human CCAAT/Enhancer Binding Protein (C/EBP) beta (AID 2282927); conditions: HepG2 Attagene cis-factorial transcription factor reporter; actives raise or lower the signal
How it was run: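 Chemical-treated HepG2 cells (24 h) bearing cis-regulated reporter constructs were processed for total RNA, then reverse transcription, PCR amplification, fluorescent primer extension and fragment analysis; gain- and loss-of-signal were fitted against DMSO.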

[2] = ATG_CMV_CIS: Attagene CIS-FACTORIAL HepG2 Assay for human CMV (Internal Marker) (AID 2282928); conditions: HepG2 CMV promoter reporter, transcription factor profiling; actives raise or lower the signal;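 further: endpoint acts as a background internal control marker rather than a target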
How it was run: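 24 h chemical treatment, HepG2 with transient multi-reporter transfection; RNA → oligo(dT) RT → PCR → 6-FAM extension → HpaI digest → CE fluorescence. Bidirectional fit, DMSO negative control.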

[3] = ATG_DR4_LXR_CIS: Attagene CIS-FACTORIAL HepG2 Assay for human Liver X Receptor (LXR), DR4 submotif (AID 2282929); conditions: HepG2 Attagene DR4 cis-reporter, mRNA transcription; AC50: actives raise or lower the signal unless noted; outcome: actives raise or lower the signal unless noted
How it was run: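 Measures endogenous transcription factor activity via a DR4-driven reporter transcript in human HepG2 cells. Compounds incubated 24 h; mRNA quantified by RT-PCR and capillary electrophoresis, analysed as gain or loss of signal versus DMSO.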

[4] = ATG_AP_1_CIS: Attagene CIS-FACTORIAL HepG2 Assay for human Activator Protein 1 (AP-1) (AID 2282931); conditions: HepG2 Attagene cis-factorial AP-1 reporter mRNA; actives raise or lower the signal
How it was run: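 Bidirectional concentration-response fitting against DMSO controls. Underlying signal: reporter mRNA from cis-promoter constructs in transiently transfected HepG2, measured after 24 h by RT-PCR and capillary electrophoresis.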

[5] = ATG_AP_2_CIS: Attagene CIS-FACTORIAL HepG2 Assay for human Activator Protein 2 (AP-2) (AID 2282932); conditions: HepG2 AP-2 cis-reporter, Attagene transcription factor profiling; AC50: actives raise or lower the signal unless noted; outcome: actives raise or lower the signal unless noted
How it was run: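 Cells (HepG2) transfected with promoter-driven reporter constructs, treated 24 h. Total RNA reverse-transcribed, reporter cDNA PCR-amplified, FAM-labelled by primer extension, digested, resolved by capillary electrophoresis. Activity fitted both directions versus DMSO.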

[6] = ATG_BRE_CIS: Attagene CIS-FACTORIAL HepG2 Assay for human Bone Morphogenetic Protein (BMP) Response Element (BRE) (AID 2282933); conditions: HepG2 BMP response element reporter, Attagene transcription factor profiling; actives raise or lower the signal
How it was run: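 After a 24 h chemical treatment, transiently transfected HepG2 cells were lysed for RNA; reporter transcripts were quantified by fluorescent RT-PCR and capillary electrophoresis, normalised to DMSO.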

[7] = target: Retinoic acid receptor alpha (Homo sapiens) (UniProt P10276); assay: ATG_DR5_RAR_CIS: Attagene CIS-FACTORIAL HepG2 Assay for human Retinoic Acid Receptor Alpha (RARE), DR5 submotif (AID 2282934); conditions: HepG2 Attagene cis-factorial RARE DR5 reporter, mRNA; actives raise or lower the signal
How it was run: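 Transfected HepG2 reporter cells are exposed to chemicals for 24 h. Then RNA is extracted and the DR5 element reporter transcript is measured by RT-PCR and capillary electrophoresis, with bidirectional curve fitting relative to DMSO.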

[8] = ATG_E_Box_CIS: Attagene CIS-FACTORIAL HepG2 Assay for human Enhancer Box (E-box) (AID 2282936); conditions: HepG2 E-box cis-reporter transcription, actives raise or lower the signal
How it was run: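 Endogenous transcription factor activity was sensed in human HepG2 liver cells through transfected cis-promoter reporter units. After 24 h of dosing, total RNA was reverse-transcribed and reporter cDNA resolved by capillary electrophoresis.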

[9] = ATG_M_61_CIS: Attagene CIS-FACTORIAL HepG2 Assay for M61 Transcription Factor (Internal Marker) (AID 2282937); conditions: HepG2 Attagene CIS-FACTORIAL M61 internal marker reporter; actives raise or lower the signal
How it was run: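 Fluorescence from labelled cDNA fragments, separated by capillary electrophoresis, quantifies reporter induction. HepG2 cells bearing transiently transfected cis-promoter MRTUs were incubated with test chemical for 24 h; DMSO defined baseline for gain/loss fitting.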

[10] = ATG_EGR_CIS: Attagene CIS-FACTORIAL HepG2 Assay for human Early Growth Response 1 (EGR1) (AID 2282938); conditions: HepG2 Attagene CIS-FACTORIAL EGR reporter mRNA; actives raise or lower the signal
How it was run: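 Cell-based multiplex transcription assay: HepG2 carrying transfected cis-element reporter units, 24 h chemical treatment. Fluorescence from capillary electrophoresis of RT-PCR products gives mRNA levels; fitting is bidirectional relative to DMSO.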

[11] = ATG_ERE_CIS: Attagene CIS-FACTORIAL HepG2 Assay for Estrogen Response Element (ERE) (AID 2282940); conditions: HepG2 ERE cis-reporter, Attagene RNA transcript; actives raise or lower the signal
How it was run: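 Measuring endogenous transcription factor output, the assay doses transfected HepG2 cells for 24 hours and quantifies reporter transcripts by fluorescent RT-PCR and capillary electrophoresis, with DMSO as baseline.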

[12] = ATG_Ets_CIS: Attagene CIS-FACTORIAL HepG2 Assay for human Erythroblast Transformation Specific (ETS) (AID 2282941); conditions: HepG2 ETS cis-reporter transcription; AC50: actives raise or lower the signal unless noted; outcome: actives raise or lower the signal unless noted
How it was run: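 Cis-regulated reporter mRNA induction in HepG2 (transient transfection), 24 h exposure, RT-PCR plus capillary electrophoresis detection; DMSO serves as negative control and baseline.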

[13] = target: Hepatocyte nuclear factor 3-beta (Homo sapiens) (UniProt Q9Y261); assay: ATG_FoxA2_CIS: Attagene CIS-FACTORIAL HepG2 Assay for human Forkhead box A2 (FOXA2) (AID 2282942); conditions: HepG2 cis-reporter transcription factor activity, 24 h; actives raise or lower the signal
How it was run: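 In transiently transfected human HepG2 cells, promoter-driven reporter mRNA levels after 24 h chemical exposure are determined via RT-PCR with capillary electrophoresis. DMSO serves as baseline for bidirectional fitting.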

[14] = ATG_FoxO_CIS: Attagene CIS-FACTORIAL HepG2 Assay for human Forkhead box O (FoxO) (AID 2282943); conditions: HepG2 Attagene cis-reporter, FoxO element, mRNA; actives raise or lower the signal
How it was run: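 24 h chemical exposure, HepG2 with transient cis-MRTU transfection. RNA extraction, oligo(dT) RT, reporter-specific PCR, primer-extension labelling, HpaI digestion, CE fragment analysis; bidirectional fit, DMSO baseline.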

[15] = ATG_GATA_CIS: Attagene CIS-FACTORIAL HepG2 Assay for human GATA Binding Protein (AID 2282944); conditions: HepG2 GATA cis-element reporter, Attagene multiplex mRNA; actives raise or lower the signal
How it was run: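 Measures endogenous transcription factor-driven reporter mRNA in HepG2 cells transiently carrying cis-regulated constructs. 24 h dosing; RNA via oligo(dT) reverse transcription, PCR, HpaI digestion, capillary electrophoresis; fitted relative to DMSO.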

[16] = ATG_GLI_CIS: Attagene CIS-FACTORIAL HepG2 Assay for human Zinc Finger Protein GLI1 (AID 2282945); conditions: HepG2, Attagene cis-factorial reporter mRNA, GLI element; actives raise or lower the signal
How it was run: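 HepG2 cells transiently transfected with cis-promoter multiplexed reporter units report endogenous transcription factor activity. After 24 h chemical exposure, reporter mRNA was quantified by RT-PCR, 6-FAM labelling, HpaI digestion and capillary electrophoresis, with bidirectional fitting against DMSO.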

[17] = target: Bile acid receptor (Homo sapiens) (UniProt Q96RI1); assay: ATG_IR1_CIS: Attagene CIS-FACTORIAL HepG2 Assay for human Nuclear Receptor Subfamily 1 Group H Member 4 (NR1H4), IR1 submotif (AID 2282946); conditions: IR1 reporter transcription, actives raise or lower the signal
How it was run: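 Readout: reporter transcript levels by RT-PCR with fluorescent capillary electrophoresis, from HepG2 cells transiently transfected with multiplexed cis-regulated reporters and dosed 24 h. Gain- or loss-of-signal fitted versus DMSO negative control.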

[18] = target: Aryl hydrocarbon receptor (Homo sapiens) (UniProt P35869); assay: ATG_Ahr_CIS: Attagene CIS-FACTORIAL HepG2 Assay for human Aryl Hydrocarbon Receptor (Ahr) (AID 2282930); conditions: HepG2 AhR cis-factorial reporter transcription; actives raise or lower the signal
How it was run: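 Following 24 h of chemical dosing, transfected HepG2 liver cells with cis-driven reporter units were lysed for RNA; reporter mRNA was quantified via RT-PCR and capillary electrophoresis, and responses fitted bidirectionally from DMSO.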

[19] = target: Transcription factor E2F1 (Homo sapiens) (UniProt Q01094); assay: ATG_E2F_CIS: Attagene CIS-FACTORIAL HepG2 Assay for human E2F Transcription Factor 1 (AID 2282935); conditions: HepG2 Attagene cis-reporter, E2F reporter RNA transcripts; actives raise or lower the signal
How it was run: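 First, HepG2 cells were transfected with reporter transcription units. Next, they were dosed for 24 h. Then RNA was isolated, converted to cDNA, PCR-amplified, FAM-labeled, HpaI-digested and analyzed by capillary electrophoresis.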

[20] = ATG_M_19_CIS: Attagene CIS-FACTORIAL HepG2 Assay for M19 Transcription Factor (Internal Marker) (AID 2282939); conditions: HepG2 Attagene CIS-FACTORIAL M19 internal marker reporter; actives raise or lower the signal
How it was run: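 In this multiplexed cell assay, transiently transfected HepG2 reporter units report endogenous transcription-factor activity; after 24 hours of treatment, labelled reporter cDNA fragments are quantified by capillary electrophoresis and fitted bidirectionally against DMSO.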

Measured: AC50

Chain of Hepatocyte nuclear factor 3-beta (Homo sapiens) (Q9Y261 whole entry, looked up): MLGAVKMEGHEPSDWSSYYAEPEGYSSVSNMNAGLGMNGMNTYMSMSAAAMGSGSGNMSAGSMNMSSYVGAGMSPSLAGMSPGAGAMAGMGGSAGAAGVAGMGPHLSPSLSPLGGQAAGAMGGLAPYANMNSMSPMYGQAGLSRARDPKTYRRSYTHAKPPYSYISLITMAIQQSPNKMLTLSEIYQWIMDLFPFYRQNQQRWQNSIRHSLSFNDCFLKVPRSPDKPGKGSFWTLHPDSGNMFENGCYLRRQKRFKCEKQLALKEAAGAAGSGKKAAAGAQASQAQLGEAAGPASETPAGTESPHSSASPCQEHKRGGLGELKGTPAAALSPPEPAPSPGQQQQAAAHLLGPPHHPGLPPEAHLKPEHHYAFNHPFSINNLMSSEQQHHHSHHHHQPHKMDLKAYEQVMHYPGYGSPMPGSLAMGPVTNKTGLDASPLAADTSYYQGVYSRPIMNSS
Chain of CCAAT/enhancer-binding protein beta (Homo sapiens) (P17676 whole entry, looked up, the tested form may be a part): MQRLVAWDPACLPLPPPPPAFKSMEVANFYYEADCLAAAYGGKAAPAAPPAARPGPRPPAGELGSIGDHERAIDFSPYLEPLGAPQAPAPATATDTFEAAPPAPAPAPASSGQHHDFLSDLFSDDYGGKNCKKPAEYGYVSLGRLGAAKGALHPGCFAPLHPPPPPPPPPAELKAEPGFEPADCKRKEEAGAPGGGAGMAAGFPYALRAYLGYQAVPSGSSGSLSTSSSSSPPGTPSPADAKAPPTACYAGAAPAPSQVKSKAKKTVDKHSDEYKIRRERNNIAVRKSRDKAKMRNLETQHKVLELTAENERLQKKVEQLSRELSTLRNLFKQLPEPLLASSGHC
Chain of Bile acid receptor (Homo sapiens) (Q96RI1 whole entry, looked up): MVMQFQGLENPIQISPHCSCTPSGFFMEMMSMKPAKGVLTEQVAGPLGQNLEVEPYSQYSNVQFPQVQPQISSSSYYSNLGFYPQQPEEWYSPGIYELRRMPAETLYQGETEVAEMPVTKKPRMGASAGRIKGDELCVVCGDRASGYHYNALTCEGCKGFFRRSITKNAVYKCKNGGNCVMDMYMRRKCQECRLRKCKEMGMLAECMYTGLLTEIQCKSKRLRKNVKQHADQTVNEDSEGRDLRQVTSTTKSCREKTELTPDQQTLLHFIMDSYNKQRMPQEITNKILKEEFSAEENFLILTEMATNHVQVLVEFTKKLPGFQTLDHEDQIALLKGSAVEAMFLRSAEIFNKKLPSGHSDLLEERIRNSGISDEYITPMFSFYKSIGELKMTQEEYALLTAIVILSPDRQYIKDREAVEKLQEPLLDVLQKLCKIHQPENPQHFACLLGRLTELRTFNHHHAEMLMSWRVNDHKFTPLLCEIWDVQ
Chain of Retinoic acid receptor alpha (Homo sapiens) (P10276 whole entry, looked up): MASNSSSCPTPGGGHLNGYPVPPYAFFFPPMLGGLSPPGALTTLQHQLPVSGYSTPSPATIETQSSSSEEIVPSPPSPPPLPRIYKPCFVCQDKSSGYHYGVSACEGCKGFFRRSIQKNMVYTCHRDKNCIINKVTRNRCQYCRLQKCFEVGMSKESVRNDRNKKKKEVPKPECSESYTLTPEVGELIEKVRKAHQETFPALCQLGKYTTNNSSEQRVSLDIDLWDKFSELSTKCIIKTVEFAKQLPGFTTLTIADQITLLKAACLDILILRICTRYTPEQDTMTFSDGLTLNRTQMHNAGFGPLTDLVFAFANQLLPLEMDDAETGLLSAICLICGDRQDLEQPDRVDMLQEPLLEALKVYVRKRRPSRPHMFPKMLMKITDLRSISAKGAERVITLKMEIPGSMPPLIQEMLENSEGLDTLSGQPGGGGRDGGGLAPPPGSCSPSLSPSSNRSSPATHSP
Chain of Transcription factor E2F1 (Homo sapiens) (Q01094 whole entry, looked up): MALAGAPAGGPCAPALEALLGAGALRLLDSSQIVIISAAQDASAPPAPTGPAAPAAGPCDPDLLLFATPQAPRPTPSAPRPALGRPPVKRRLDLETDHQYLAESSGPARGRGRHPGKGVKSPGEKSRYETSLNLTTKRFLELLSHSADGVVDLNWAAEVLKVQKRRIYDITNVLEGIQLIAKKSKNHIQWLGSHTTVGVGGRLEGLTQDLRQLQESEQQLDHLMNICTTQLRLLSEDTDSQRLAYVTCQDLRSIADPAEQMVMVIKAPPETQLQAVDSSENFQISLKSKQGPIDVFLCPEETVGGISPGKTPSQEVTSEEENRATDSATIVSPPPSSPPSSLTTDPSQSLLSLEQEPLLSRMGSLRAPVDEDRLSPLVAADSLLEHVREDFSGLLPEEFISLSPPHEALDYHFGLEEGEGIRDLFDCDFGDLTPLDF
Chain of Aryl hydrocarbon receptor (Homo sapiens) (P35869 whole entry, looked up): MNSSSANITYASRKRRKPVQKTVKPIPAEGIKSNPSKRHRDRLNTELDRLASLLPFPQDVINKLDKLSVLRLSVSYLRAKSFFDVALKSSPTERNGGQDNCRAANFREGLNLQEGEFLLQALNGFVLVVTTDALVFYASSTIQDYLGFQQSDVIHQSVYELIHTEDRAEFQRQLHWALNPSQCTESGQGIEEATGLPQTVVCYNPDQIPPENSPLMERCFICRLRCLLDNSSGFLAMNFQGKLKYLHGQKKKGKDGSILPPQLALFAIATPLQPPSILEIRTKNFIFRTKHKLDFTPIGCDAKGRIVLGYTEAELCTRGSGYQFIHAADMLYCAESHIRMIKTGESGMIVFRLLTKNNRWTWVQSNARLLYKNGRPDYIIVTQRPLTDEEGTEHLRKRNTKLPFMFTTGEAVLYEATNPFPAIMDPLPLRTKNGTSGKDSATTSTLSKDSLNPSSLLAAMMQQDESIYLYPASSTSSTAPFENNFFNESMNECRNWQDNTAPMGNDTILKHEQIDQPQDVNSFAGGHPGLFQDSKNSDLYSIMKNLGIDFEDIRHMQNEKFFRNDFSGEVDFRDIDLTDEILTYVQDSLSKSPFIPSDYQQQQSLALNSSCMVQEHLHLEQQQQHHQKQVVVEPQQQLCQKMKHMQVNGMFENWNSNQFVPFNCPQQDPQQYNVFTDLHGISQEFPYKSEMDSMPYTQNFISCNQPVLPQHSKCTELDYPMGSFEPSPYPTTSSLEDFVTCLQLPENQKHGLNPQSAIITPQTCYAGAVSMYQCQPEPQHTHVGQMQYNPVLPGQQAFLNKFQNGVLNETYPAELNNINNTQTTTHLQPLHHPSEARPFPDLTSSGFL

CCOC(OCC)C(=O)c1ccccc1
active: [11] 77.6 µM
not listed: [18] | [19] | [20]
inactive: all other assays above

C=CC(=O)OCCC(F)(F)C(F)(F)C(F)(F)C(F)(F)C(F)(F)C(F)(F)F
active: [11] 30.9 µM
not listed: [5] | [7] | [19] | [20]
inactive: all other assays above

Nc1ccn([C@@H]2O[C@H](CO)[C@@H](O)C2O)c(=O)n1 (some centres undefined)
not listed: [18]
inactive: all other assays above

O=C1c2ccc(O)c(O)c2C(=O)c2c(O)ccc(O)c21
active: [2] 4.28 µM | [4] 50 µM | [8] 6.45 µM | [11] 13.6 µM
not listed: [14] | [16] | [18]
inactive: all other assays above
